Publication PMC5540273 (PLoS ONE, 2017)
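Further: KINOMEscan kinase panel screen.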

The compounds below were run on T1, LKB1. Settings: concentration: 1 μM, replicates: in singlicate; n = 1.
T1 construct: gene STK11
In the case of `COc1cc2ncn(-c3cc(OCc4ccncc4)c(C(N)=O)s3)c2cc1OC` [GSK336313], the “%Inh” value is reported as 0%. `OCCCNc1nccc(-c2c(-c3cccc(C(F)(F)F)c3)nn3cc(C(F)(F)F)ccc23)n1` [GW630813] was tested, and the “%Inh” value was 16%. With `Cc1ccc(Oc2ccc(Nc3ncnc4cc[nH]c34)cc2C)cn1` the “%Inh” value was 11%. With `COc1cc(Nc2nccc(N3CCC(NC(=O)C(C)c4ccc(Cl)cc4)C3)n2)cc(OC)c1OC` (stereo not drawn) [GSK1379757] the “%Inh” value was 7%. With `Nc1nc(N)c2nc(-c3ccccc3)[nH]c2n1` [SKF-12778] the “%Inh” value was 0%. For `COc1cc(OC)cc(-c2cc3cnc(N)nc3nc2NC(=O)NC(C)(C)C)c1`, the “%Inh” value was 0%. `COc1cc2nccc(Nc3cccc(Oc4ccccc4)c3)c2cc1OC.Cl` [GW284543] was tested, and the “%Inh” value was 0%. For `CCn1c(-c2ccoc2)nc2cnccc21` [SB-733887], the “%Inh” value was 0%. For `CCn1c(-c2nonc2N)nc2ccccc21` [SB-693162/GW549034], the “%Inh” value was 0%. In the case of `COC(=O)c1c(-c2ccccc2)c2cc(C)ccc2c(=O)n1Cc1ccccc1`, the “%Inh” value is reported as 0%. In the case of `CCCNC(=O)Nc1ccc(Oc2ncnc3ccn(C)c23)cc1`, the “%Inh” value is reported as 9%. In the case of `COc1ccc(-c2coc3ccc(-c4nnc(SCc5cccc(C#N)c5)o4)cc23)cc1`, the “%Inh” value is reported as 0%. In the case of `CCC(=O)c1c(-c2ccccc2)c2cc(Cl)ccc2c(=O)n1Cc1cc(S(C)(=O)=O)n(CC(F)F)n1`, the “%Inh” value is reported as 0%. `CN1C(=O)C(Nc2ccccc2)=C(c2ccccc2)C1=O` [SB-300079] was tested, and the “%Inh” value was 13%. For `Cc1ccccc1COc1cc(-n2cnc3cc(Cl)ccc32)sc1C(N)=O` [GW813349], the “%Inh” value was 0%. With `COc1cc2ncn(-c3cc(OCCCc4ccccc4)c(C(N)=O)s3)c2cc1OC` [GSK205189] the “%Inh” value was 0%. `COc1cc2ncn(-c3cc(OCc4ccncc4Br)c(C(N)=O)s3)c2cc1OC` [GW854278] was tested, and the “%Inh” value was 0%. For `O=C1NC(=O)C(c2ccccc2)=C1Nc1cccc(O)c1` [SB-390534], the “%Inh” value was 0%. In the case of `Cc1cccc(-c2nc(Nc3ccc4c(cnn4C)c3)c3ccccc3n2)n1` [GW876731], the “%Inh” value is reported as 48%. With `COc1ccc(CNC(=O)NC2CCN(c3ccnc(Nc4ccc(F)cc4)n3)C2)cc1` (stereo not drawn) [GSK1379706] the “%Inh” value was 13%. In the case of `O=C(NCCNc1ccnc(Nc2ccc(F)cc2)n1)Nc1ccc2c(c1)OCO2` [GSK1379882], the “%Inh” value is reported as 25%. In the case of `CCS(=O)(=O)c1ccc(OC)c(Nc2ncc(-c3ccc(F)cc3)o2)c1.Cl` [GW591947], the “%Inh” value is reported as 0%. `COC(=O)c1c(-c2ccccc2)c2cc(Br)ccc2c(=O)n1Cc1ccc(NC(=O)CCC(=O)O)cc1` was tested, and the “%Inh” value was 6%. For `O=C(Nc1n[nH]c2cc(-c3ccccc3F)ccc12)C1CC1` [SB-733371], the “%Inh” value was 30%. `Cc1nn2c(=O)cc(N3CCOCC3)nc2n1Cc1cccc(Cl)c1Cl` [GSK2342769] was tested, and the “%Inh” value was 0%. `O=c1cc(N2CCOCC2)nc2n(Cc3ccc(F)c(Cl)c3)ccn12` [GSK2297099] was tested, and the “%Inh” value was 0%. In the case of `Cc1nnc(-c2ccc(C)c(-c3ccc(C(=O)O)cc3)c2)o1` [GW608005], the “%Inh” value is reported as 5%. For `Cc1c(Cn2c(C)nn3c(=O)cc(N4CCO[C@H](C)C4)nc23)cccc1C(F)(F)F` [GSK2373690], the “%Inh” value was 0%. `Nc1ncnc2c1ncn2-c1cccc(F)c1` [SKF-97560] was tested, and the “%Inh” value was 4%. For `Nc1ncnc2c1ncn2-c1ccc(Cl)cc1` [AH2635], the “%Inh” value was 10%. In the case of `CC(C)(C)c1ccc(C(=O)Nc2cn3cc(-c4ccccc4)ccc3n2)cc1`, the “%Inh” value is reported as 15%. For `Nc1nc(-c2ccccc2F)c(-c2ccnc3ccccc23)s1` [GW560459], the “%Inh” value was 0%. For `CCC(=O)c1c(-c2ccccc2)c2cc(Cl)ccc2c(=O)n1Cc1cc(C(=O)NC2CC2)n(C)n1`, the “%Inh” value was 9%. In the case of `CCS(=O)c1ccc(-c2coc3ccc(-c4nnc(C)o4)cc23)cc1` (stereo not drawn), the “%Inh” value is reported as 29%. For `COc1ccc(-c2cc3c(C)nc(N)nc3n([C@H]3CC[C@H](OCCO)CC3)c2=O)cn1`, the “%Inh” value was 40%. With `O=C(Nc1ccc2c(c1)OCO2)NC1CCN(c2ccnc(NCc3ccc(F)cc3)n2)CC1` [GSK1379859] the “%Inh” value was 6%.
